Active and inactive are the calls of the source. The rule behind the calls is not given here.

Data on 39 compounds can be found in PubChem BioAssay.

A short description of this test: Brca1-Bard1 BiLC signal decrease – luminescence, single concentration, counter-screen for Mdm2/MdmX interaction inhibitor project, confirmation (AID 504668). Conditions: Brca1/Bard1 bimolecular luciferase complementation counterscreen, at 8 µM, hits give high values.
As for `Cc1[nH]c(N=Nc2ccccc2)nc1N=Nc1ccccc1`, the inhibition was 24.1% (active).
Turning to `Nc1nonc1-n1nnc(C(=O)N/N=C/c2cc(Cl)ccc2O)c1CN1CCCCCC1`, the inhibition is 32.2% (active).
The same measure for `COc1ccc(C(=O)C/C(=C\C(=O)c2ccc(C)cc2)c2ccccc2)cc1`: 24.3% (active); for `CCOC(=O)c1c(-c2ccccc2)oc2ccc(OCC(O)CNCCN(C)C)cc12` (centres undefined): 35.1% (active).
As to `COC(=O)[C@@H]1[C@@H](C#N)C2(c3ccccc3-c3ccccc32)N(c2ccc(Cl)cc2)N1C#N`, the inhibition is 32.8% (active).
As for `CCN1CCN(CCNC(=O)c2ccc(/C=C3/Sc4ccccc4N(Cc4cccc(C)c4)C3=O)cc2)CC1`, the inhibition was 27.6% (active).
`Cc1nc(NC2=NCN(CCCN3CCOCC3)CN2)nc2c(C)cccc12`: the inhibition was 25.4% (active).
Consider `COc1cc(OC)c2cc(C(=O)N/N=C/c3cccc(OC)c3O)[nH]c2c1`, for which the inhibition was 33.8% (active).
Regarding `Cc1cc([N+](=O)[O-])cc(/C=N\NC(=O)C2COc3ccccc3O2)c1O` (centres undefined), the inhibition is 27.6% (active).
Consider `CC(=O)O[C@@H]1C[C@H]2C(C)(C)C(=O)C=C[C@]2(C)[C@H]2CC[C@@]3(C)[C@H](c4ccoc4)OC(=O)[C@H]4O[C@]43[C@@]21C`, for which the inhibition is 33.8% (active).
In the case of `Cc1cccc(NC(=O)Nc2cccc(Oc3c(F)c(F)c(F)c(F)c3F)c2)c1` it was 32.5% (active).
Consider `CN1CCc2c(sc(NC(=O)c3ccc(S(=O)(=O)N4CCc5ccccc54)cc3)c2C(N)=O)C1`, for which the inhibition was 24.1% (active).
As for `O=C(CCN1C(=O)/C(=C/c2ccccc2F)SC1=S)NCCc1ccc(O)cc1`, the inhibition was 33% (active).
With `Cc1ccc(S(=O)(=O)N2CCOCC2)cc1C(=O)Nc1nc(-c2ccccn2)cs1`, the inhibition was 30.4% (active).
As for `CN(C)CCCNC(=O)/C(=C\c1ccc(-c2ccc(Br)cc2)o1)NC(=O)c1ccccc1`, the inhibition is 29.2% (active).
For `CSc1nc2nccc(/C=C\c3ccccc3)n2n1`, the inhibition is 23.7% (active).
Turning to `CCc1ccc(C(O)(CC(C)C)C(CN2CCOCC2)c2ccccc2)cc1` (centres undefined), the inhibition is 27.2% (active).
Take `Cc1cccc(NC(c2ccc(C)s2)c2ccc3ccc(C)nc3c2O)n1` (centres undefined): the inhibition was 23.7% (active).
Turning to `N=c1n(CCN2CCCCC2)c2ccccc2n1CC(O)c1cccc(Br)c1` (centres undefined), the inhibition was 34.4% (active).
The same measure for `O=c1c2cc(Br)ccc2nc(-c2cccc(C(F)(F)F)c2)n1O`: 29.9% (active); for `Cc1cc(C)nc(N/N=C/c2cc(Br)ccc2O)n1`: 26.2% (active).
As to `CCc1ccc2c(c1)C1(NN=C(c3cccc4ccccc34)S1)C(=O)N2` (centres undefined), the inhibition was 30% (active).
With `CCN(CC)CCNC(=O)c1ccc(NC(=O)c2cn(-c3ccc(F)cc3)nc2-c2cccc(OC)c2)cc1`, the inhibition is 27.9% (active).
Consider `Cc1nnc(-c2ccccc2)c(=O)n1/N=C/c1c(O)ccc2ccccc12`, for which the inhibition is 30.7% (active).
In the case of `C/C(=N\Nc1nc(-c2ccccn2)nc2ccccc12)c1ccc(F)cc1`, the inhibition is 34.4% (active).
As for `CCOc1ccccc1CNC(=O)c1cc2oc3ccccc3c2n1CC`, the inhibition is 25.6% (active).
On to `Cc1cc(C)n(-c2ccc3cccc(NS(C)(=O)=O)c3n2)n1`, for which the inhibition is 32.1% (active).
As to `Cc1ccc(-n2ncc3c(SCc4ccccn4)ncnc32)c(C)c1`, the inhibition is 27.6% (active).
As to `O=C(Nc1ccc(-c2nc3ccccc3[nH]2)cc1)c1ccc2c(c1)OCO2`, the inhibition is 28.7% (active).
For `CCOc1cc(/C=C2/NC(=O)N(CC(=O)Nc3cccc(C)c3)C2=O)ccc1OC`, the inhibition is 32.2% (active).
On to `O=C(Nc1c2ccccc2nc2ccccc12)C(Cl)(Cl)Cl`, for which the inhibition was 33.7% (active).
In the case of `CCCOc1ccc(C(=O)C(CN2CCOCC2)c2ccccc2)cc1` (centres undefined) it was 25.6% (active); in that of `C=CCn1c(O)c(N=NC(=S)Nc2cccc(C)c2)c2ccccc21`, 33.1% (active).
In the case of `CC(Oc1cccc(Br)c1)C(=O)NNC(=O)c1ccccn1` (centres undefined) it was 35.8% (active); in that of `COC(=O)[C@@]1(Cc2ccccc2)[C@H]2C(=O)N(Cc3ccccc3)C(=O)[C@H]2[C@H]2CN=C(SCc3ccc(C#N)cc3)N21`, 28.4% (active); in that of `CC(=O)c1sc(NC(=O)C2(F)C(F)(F)C(F)(F)C(F)(F)C(F)(F)C2(F)F)nc1C`, 28.7% (active).
The same measure for `Cc1nn2c(NCc3ccccn3)cc(C(C)C)nc2c1-c1ccccc1`: 28.7% (active); for `Oc1c(CN2CCCC2)cc(COCc2ccccc2)c2cccnc12`: 32.2% (active); for `Oc1ccccc1C1CC(c2cccs2)=NC(c2ccc(Cl)cc2)N1` (centres undefined): 28.5% (active).
